# Assay results from PubChem BioAssay AID488890 (Southern Research Specialized Biocontainment Screening …, 2010).
# Hit rate of the full screen: of about 320,000 compounds, about 1,300 (0.41%) were called active. Inconclusive results (about 3%) are left out. No rule for the calls is given here. A selection follows. Potency and affinity values are given separately.
# Assay: growth inhibition of non-replicating M. tuberculosis (AID 488890);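 also: plate controls were DMSO cells for no effect and high antibiotic wells for full effect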
# Details: Mycobacterium tuberculosis non-replicating, at 25 µM, stronger effect = higher value
row,Compound,inhibition [%]
1,O=C(CN1C(=O)C(=O)c2ccccc21)c1ccccc1,27
2,COc1ccc(-n2c(-c3ccccc3)cc3c2CCCC3=O)cc1,17.2
3,CCCCCCNc1nc(OC)nc(N2CC3CC(C2)c2cccc(=O)n2C3)n1 (stereo unspecified),3.85
4,COc1ccc(-c2ccc(OC)cc2)cc1,10.9
5,COc1ccc(O)cc1,-8.51
6,CCc1ccc(OCc2ccc(C(=O)OC)o2)cc1,72.2
7,COC(=O)c1ccc(COc2ccc(/C=N/O)cc2)o1,29.5
8,COc1ccc(-n2cnc3cc(C(=O)N4CCOCC4)ccc32)cc1,-8.02
9,O=C(NC(Cc1ccccc1)C(=O)O)NC12CC3CC(CC(C3)C1)C2 (stereo unspecified),-6.43
10,CCN(CC)CCn1c(=S)[nH]c2cc(C(=O)NCc3ccccc3Cl)ccc2c1=O,35
11,N#CC1=C(N)Oc2n[nH]c(-c3ccccc3)c2C1c1cccnc1 (stereo unspecified),9.98
12,Cc1ccc(C2C(C#N)=C(N)Oc3n[nH]c(-c4cccnc4)c32)o1 (stereo unspecified),-0.74
13,O=C(OCC(=O)c1cccc2ccccc12)c1ccc(CO)cc1,60
14,CCCN(CCC)c1nc2ccccc2n2c(C)nnc12,17.5
15,O=C(N/N=C\c1c(O)ccc2ccccc12)c1ccc(Cn2cccn2)o1,-4.74
16,O=C(N/N=C\c1c(O)ccc2ccccc12)c1ccc(O)cc1,27.8
17,CSc1cccc(CN2CCC(Oc3ccc(C(=O)N4CCCCC4)cc3)CC2)c1,64.2
18,CCOC(=O)c1c(NC(=O)CSc2nc3cc(Cl)ccc3s2)sc(C(C)=O)c1C,2.44
19,Cc1ccc(/C=N/NC(=O)c2nnn(-c3nonc3N)c2CN(C)C)o1,-3.62
20,O=C(Oc1c(-c2ccccc2)oc2ccccc2c1=O)c1ccccc1,26.1
21,NC(=O)COc1c(-c2ccc(Br)o2)oc2ccccc2c1=O,-1.98
22,N#Cc1c(OCC(=O)c2ccccc2)nc2c(c1-c1ccco1)CCc1ccccc1-2,-14.7
23,NC(=O)Cc1nc(-c2ccc(F)cc2)cs1,8.71
24,Cc1ccc(NCC(=O)c2ccc([N+](=O)[O-])cc2)cc1,68
25,O=C(CNc1cccc2ccccc12)c1ccc([N+](=O)[O-])cc1,73.1

row,Compound,inhibition [%]
1,O=C(NC(=S)Nc1cccc(F)c1)c1cccc([N+](=O)[O-])c1,74
2,Cc1ccc(C(=O)CNc2cccc([N+](=O)[O-])c2)cc1,11.3
3,CCOC(=O)C1=C(C)N(CCCC(=O)O)C(=O)NC1c1ccccc1Cl (stereo unspecified),0.44
4,CCOC(=O)C(C)/C(C)=N\Nc1ccc([N+](=O)[O-])cc1[N+](=O)[O-] (stereo unspecified),-5.18
5,CCCC1CC(c2csc(N)n2)CCO1 (stereo unspecified),-0.79
6,COc1ccc(OC)c(/C=C/C(=O)Oc2ccc(C(C)=O)cc2)c1,64.2
7,O=C(Cn1c(SCC(=O)N2CCCc3ccccc32)nc2ccccc21)N1CCCC1,-11.8
8,O=C(NNC(=O)c1ccc(Br)cc1)c1ccncc1,41.7
9,O=C(NNC(=O)C1CCC1)c1ccc(Br)cc1,3.14
10,C/C(NC1CCCCC1)=C(/C#N)C(=O)NCCN1CCOCC1,1.64
11,O=[N+]([O-])c1cnc(Nc2ccccc2)nc1Nc1ccccc1,0.51
12,CC(=O)OCC(=O)Nc1ccc([N+](=O)[O-])cc1Cl,-21.2
13,Cc1cc(O)c(NC(=O)c2cc([N+](=O)[O-])ccc2Cl)cc1C,32.1
14,CN(C)C(=O)Oc1ccc2ccccc2c1Cl,5.7
15,O=C(CSc1ccccc1F)NCCN1C(=O)CSC1=O,-0.52
16,O=C(O)CN1C(c2ccccc2)=Nc2ccc(Br)cc2C1c1ccccc1 (stereo unspecified),-0.36
17,CCOC(=O)c1cc2c(ccc3ccccc32)oc1=O,74.5
18,O=C(O)c1cc2c(ccc3ccccc32)oc1=O,-4.26
19,Cc1cccc(OCC(=O)NCC(C)(C)N2CCOCC2)c1,5.72
20,CCOC(=O)N1CCC(c2[nH][nH]c(=O)c2C)CC1,-7.47
21,CCCCn1c(=O)c(CCC(=O)OCC(=O)NC(C)c2ccccc2)nc2ccccc21 (stereo unspecified),55.8
22,Cc1cccc(-n2c(/C=C/c3ccc([N+](=O)[O-])o3)nc3ccccc3c2=O)c1,28.4
23,Cn1c(/C=C/c2ccccc2[N+](=O)[O-])nc2ccccc2c1=O,-6.23
24,Cc1cc(=O)oc(C)c1C(=O)OCC(=O)c1ccc(Cl)cc1,72.7
25,O=C(NCCCN1CCOCC1)c1cc2ccccc2o1,-15.4

row,Compound,inhibition [%]
1,O=C1C(c2ccncc2)=C(O)c2ccccc21,26.2
2,Cc1ccc(C2=C(O)c3ccccc3C(=O)C2=O)cc1,71.2
3,Cc1cccc(NC(=S)N2CCN(c3cc(C)ccc3C)CC2)c1,-5.31
4,O=c1[nH]c2ccccc2nc1-c1ccccc1,-4.14
5,O=c1[nH]c2ccccc2nc1-c1ccc(Cl)cc1,-0.23
6,CN(C)CC/C=C1/c2ccccc2Sc2ccc(Cl)cc21,75.6
7,CN(C)CC/C=C1/c2cc(F)ccc2Sc2ccc(Cl)cc21,79.7
8,Cc1ccc(OCC(=O)N/N=C2/SCC(=O)N2Cc2ccccc2)cc1,29.3
9,CC(CN1CCN(C/C=C/c2ccccc2)CC1)c1ccccc1 (stereo unspecified),2.29
10,COC(CNC(=O)c1coc2nc3ccccc3nc12)OC,5.54
11,COC(CNC(=O)c1cccnc1)OC,-3.72
12,COc1ccc(Cl)cc1NC(=O)CN(C)C(=O)C12CC3CC(CC(Cl)(C3)C1)C2,41.4
13,COc1cccc(NC(=O)CCC(=O)NCc2ccco2)c1,-7.17
14,CCOc1ccc(C(=O)NCc2cccs2)cc1,44.9
15,Cc1ccc(N2C(=O)c3cccc4c([N+](=O)[O-])ccc(c34)C2=O)c2cccnc12,7.23
16,O=C1c2cccc3cccc(c23)C(=O)N1c1ccccn1,-12.3
17,O=C1c2ccccc2C(=O)N1c1ccc(Cl)cn1,7.35
18,O=C1c2cccc3c([N+](=O)[O-])ccc(c23)C(=O)N1CCc1ccccn1,33.7
19,Cc1ccc(C(=O)O)cc1N1C(=O)c2cccc3c([N+](=O)[O-])ccc(c23)C1=O,3.01
20,O=C1c2ccc([N+](=O)[O-])cc2C(=O)N1c1ccc(Cl)cn1,-16.1
21,O=C1c2ccccc2C(=O)N1c1cc([N+](=O)[O-])ccn1,4.94
22,CC(=O)Nc1cccc2c1C(=O)N(c1ccc(OC(C)=O)cc1)C2=O,19
23,COc1ccc(CCN(C)C(=O)CSc2nnc(-c3ccco3)o2)cc1OC,-6.6
24,C=CCn1c(SCC(=O)Nc2ccc(NC(=O)c3ccco3)c(OC)c2)nnc1-c1ccncc1,13.9
25,Cc1ccccc1OCC(=O)NCCCNC(=O)c1cccnc1,-5.91

row,Compound,inhibition [%]
1,COc1cccc(-c2nnc(-c3ccco3)o2)c1,65.8
2,Cc1ccccc1Oc1ncnc(N)c1[N+](=O)[O-],6.54
3,Cc1cccc(Oc2ncnc(N)c2[N+](=O)[O-])c1C,29.9
4,Cc1ccccc1C(=O)NCC(=O)OCCCOC(=O)CNC(=O)c1ccccc1C,-9.69
5,O=C1CN(C(=O)CNCc2ccccc2Cl)c2ccccc2N1,9.45
6,Cc1ccc(-c2cc(-c3ccc(F)cc3)n[nH]2)c(O)c1,-3.72
7,CN(C)CCOC(=O)/C(=C/c1cn(C)c2ccccc12)NC(=O)c1ccccc1,-4.57
8,Cc1ccc(S(=O)(=O)CCC(=O)OCC(=O)c2ccc(C)c(C)c2)cc1,73.6
9,Cc1ccc(C(=O)CCS(=O)(=O)c2ccc(F)cc2)cc1,69.2
10,Cc1ccc(C)c(OCc2nnc(NC(=O)c3ccc4c(c3)OCO4)s2)c1,6.85
11,O=C1NC2(CCCCC2)NN1c1ccccc1,18.6
12,O=C1NC2(CCC3(CC2)OCCO3)NN1c1ccccc1,14.8
13,O=C(O)Cc1ccc(Oc2ncc(C(F)(F)F)cc2Cl)cc1,-16.8
14,O=C(CCCc1nc(-c2ccccc2)no1)Nc1cccnc1,34.2
15,Cc1cccc(-c2noc(CCCC(=O)Nc3cccnc3)n2)c1,32.7
16,O=[N+]([O-])c1ccc2ncnc(Nc3ccc4c(c3)OCCO4)c2c1,21.4
17,Cc1c(C(=O)OCc2ccc(F)cc2)sc2nc3n(c(=O)c12)CCC3,29.2
18,CCOC(=O)c1sc2nc3n(c(=O)c2c1C)CCC3,1.86
19,N#Cc1cc(N)ccc1Sc1ccccc1,9.77
20,COc1ccc(N2CCN(c3ccc(N)cc3C#N)CC2)cc1,-1.74
21,CS(=O)(=O)N(CC(=O)NCCC1=CCCCC1)c1ccc2c(c1)OCO2,-1.16
22,COc1ccc(-c2cc(C(=O)NCCN3CCOCC3)no2)cc1OC,-10.1
23,CCCCC(=O)N1CCN(c2nc3ccc(F)cc3s2)CC1,50.8
24,Cc1ccc2sc(N3CCN(C(=O)c4ccc([N+](=O)[O-])o4)CC3)nc2c1C,68.9
25,Cc1ccc(C)c2sc(N3CCN(C(=O)c4ccc([N+](=O)[O-])o4)CC3)nc12,77.8

row,Compound,inhibition [%]
1,O=C(c1ccccc1)N1CCN(c2nc3ccc([N+](=O)[O-])cc3s2)CC1,24.5
2,Cc1ccc(OCCC(=O)OCC(=O)NCc2ccccc2)cc1,30.8
3,CC1(C(=O)CSc2ncn[nH]2)CCC(=O)O1 (stereo unspecified),-3.75
4,O=C(NC1CCCCC1)c1cc2ccccc2cc1O,30.4
5,O=C(NC1CC1)c1cc2ccccc2o1,6.17
6,CC(NC(=O)Cn1cnnn1)C12CC3CC(CC(C3)C1)C2 (stereo unspecified),2.51
7,CCn1cc(C(=O)NC(C)C2CC3CCC2C3)cn1 (stereo unspecified),78.4
8,Cc1ccc(C2NC(=O)c3ccccc3O2)cc1 (stereo unspecified),9.75
9,COc1ccc(NS(=O)(=O)c2ccc(N3CCCCC3)c(NC(=O)C(C)NC(N)=O)c2)cc1 (stereo unspecified),17.6
10,CC/C(=N\NS(=O)(=O)c1ccc(C)cc1)c1ccco1,-13.4
11,COc1ccccc1OCCCCN1CCCCC1,7.51
12,COc1ccccc1OCCOCCN1CCCC1,-3.17
13,COc1ccc(CC(=O)NC(C)(C)C)cc1S(=O)(=O)N1CCOCC1,-3.56
14,CC(=O)N1CCN(C(=O)c2cc3ccccc3o2)CC1,2.82
15,O=C(c1ccccc1)N1CCN(C(=O)c2cc3ccccc3o2)CC1,-6.53
16,COc1cc2c(cc1OC)CN(C(=O)c1ccc(Br)o1)CC2,-1.97
17,O=C(c1ccc([N+](=O)[O-])o1)N1CCOCC1,15.5
18,COc1cc2c(cc1OC)CN(C(=O)c1ccc(OC)c([N+](=O)[O-])c1)CC2,2.12
19,O=C(c1ccc([N+](=O)[O-])o1)N1CCCCCC1,56.6
20,O=C(c1ccccc1[N+](=O)[O-])N1CCc2ccccc2C1,-4.71
21,O=C(c1ccc([N+](=O)[O-])cc1)N1CCc2ccccc2C1,39.6
